TIM10 inh = growth inhibitors of TIM10 yeast strain; inhibition, % at 10 µM; actives 1.4% (n = 330,000); AID 463195; S. cerevisiae TIM10 strain growth, BacTiter-Glo luminescence, 24 h;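 active means inhibition of 40% or more at the single tested concentration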;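 further: wild-type TIM10 isogenic control strain grown at permissive 25 °C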
Beta2AR agonist = human beta-2 adrenergic receptor agonism by FAP; P07550; actives 0.43% (n = 340,000); response, % (test concentration not listed); Am2.2-beta2AR cells, FAP receptor internalization, flow cytometry;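 active means response above a set limit, near 3 SD of response in nonfluorescent compounds, cut at about 42% in these data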
Target sequence (P07550 whole entry, looked up): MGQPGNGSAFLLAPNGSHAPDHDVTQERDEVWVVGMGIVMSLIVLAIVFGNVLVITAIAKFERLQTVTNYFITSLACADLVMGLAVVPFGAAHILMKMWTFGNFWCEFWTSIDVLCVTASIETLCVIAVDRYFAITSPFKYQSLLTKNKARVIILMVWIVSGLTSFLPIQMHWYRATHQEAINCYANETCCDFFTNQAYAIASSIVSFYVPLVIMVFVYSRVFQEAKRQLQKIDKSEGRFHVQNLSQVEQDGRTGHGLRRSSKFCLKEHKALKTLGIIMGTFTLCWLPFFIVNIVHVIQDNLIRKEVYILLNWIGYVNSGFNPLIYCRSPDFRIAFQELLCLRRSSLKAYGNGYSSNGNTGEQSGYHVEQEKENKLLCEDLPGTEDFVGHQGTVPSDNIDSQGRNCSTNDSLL
PfHsp90 set2 = reduces growth (ATP signal) of yeast expressing P. falciparum Hsp90; AID 504621; inhibition, % at 9.4 µM; S. cerevisiae expressing PfHsp90, BacTiter-Glo ATP, 48 h; yeast lacking PDR1 and PDR3 efflux regulators; actives 0.32% (n = 310,000);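 active means every replicate shows inhibition above about 80%, whatever the replicate mean, limit read from the data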
tim23-1 inh = inhibits growth of tim23-1 mutant yeast. inhibition, % at 20 µM. S. cerevisiae tim23-1 growth, BacTiter-Glo luminescence, 24 h. actives 1.3% (n = 330,000);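 active means growth inhibition of the mutant yeast at or above 50%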;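 further: temperature-sensitive mutant grown at 25 °C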
tim10-1 inh = inhibits growth of tim10-1 mutant yeast; inhibition, % at 20 µM; actives 2.2% (n = 330,000); S. cerevisiae tim10-1 ts strain growth, BacTiter-Glo, 24 h; AID 463190;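 active means inhibition of at least 40%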;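 further: mutant grown at 25 °C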
tim10-1 confirm = tim10-1 yeast growth inhibition, confirmed; inhibition, % at 20 µM; actives 56% (n = 7,400); S. cerevisiae tim10-1 ts strain growth, BacTiter-Glo, 24 h; shares compounds with tim10-1 inh;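 active means inhibition of yeast growth at or above a set limit in either of two repeat tests at 20 µM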;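 further: tim10-1 mutant grown at permissive 25 °C to find synthetic lethal compounds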
TIM10 conf = confirmation of TIM10 yeast growth inhibitors | S. cerevisiae tim10 strain growth, BacTiter-Glo luminescence, 24 h | shares compounds with TIM10 inh | inhibition, % at 10 µM | actives 63% (n = 4,600);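 active means inhibition of yeast growth at or above a set limit in either of two replicates at 10 µM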; further: this counterscreen used the strain with wild-type TIM10
Hits are given with their value; - = inactive; . = no result shown. In the library only some 3.8% were active in any assay of this set; here they are far more common.

SMILES	TIM10 inh	Beta2AR agonist	PfHsp90 set2	tim23-1 inh	tim10-1 inh	tim10-1 confirm	TIM10 conf
COCCN(C(=O)C1CC1)c1nnc(-c2ccc(C)cc2)s1	-	-	-	-	-	.	.
COc1ccc2c(c1OC)C(=O)OC2C1c2c(cc3c(c2OC)OCO3)CCN1C (stereo unspecified)	-	-	-	-	-	.	.
CCOC(=O)c1c(N)sc(C(O)(C(F)(F)F)C(F)(F)F)c1-c1ccc(F)cc1	41.2	-	-	-	43.0	-	-
CCOc1cc(/C=N/NC(=O)c2cc(-c3cccnc3)nc3ccccc23)ccc1O	43.9	-	-	-	45.3	37.9	-
c1ccc(-c2nnc(N3CCN(c4ccccn4)CC3)c3ccccc23)cc1	40.7	-	.	-	52.4	-	-
O=C(Nc1nc2nc(-c3ccccc3)cc(-c3ccccc3)n2n1)c1ccco1	60.0	-	-	-	42.7	-	-
CCOc1ccc2c(c1)C(c1ccc(C)cc1)=NNC(c1ccc(OC)cc1)=N2	-	-	-	-	-	.	.
CCOc1ccc(S(=O)(=O)N(CC)CC(=O)NCc2ccccn2)cc1C	-	-	-	-	-	.	.
CC(C)c1onc(C(=O)Nc2cccc(Cl)c2)c1[N+](=O)[O-]	41	-	-	-	45	37	39
COc1ccc(CCNC(=O)C2CCN(S(=O)(=O)c3ccc(F)cc3)CC2)cc1	-	-	-	-	-	.	.
O=Nc1c2nc3ccccc3n(O)c-2c2ccccc12	75	-	.	-	84	83	71
CCc1ccc(NC2=CC(=O)CC(C)(C)C2)cc1	-	-	-	-	-	.	.
CCOC(=O)/C=C/C(=O)OCC(=O)Nc1ccc(OC)c(Cl)c1	44	-	-	-	53	41	36
O=C(Nc1ccc(Cl)c(Cl)c1)OCc1cccnc1	43.9	-	-	-	49.6	47.2	30.5
Cc1cccc(N(CC(=O)NCC2CCCO2)C(=O)CNS(=O)(=O)c2ccc(Cl)cc2)c1 (stereo unspecified)	-	-	-	-	-	.	.
CC(=O)Nc1nc2nc(-c3ccccc3)cc(-c3ccccc3)n2n1	-	-	-	-	-	.	.
COc1ccc2nc(NC(=O)CN(c3ccc(C)cc3)S(=O)(=O)c3c(C)nn(C)c3C)sc2c1	41	-	.	-	45	31	44
Cc1ccc(OCC(=O)Nc2ccncc2)c(C)c1	-	-	-	-	-	.	.
Cc1cc2c3c(c1)C1(SCC(=O)N1c1ccc(F)cc1)C(=O)N3C(C)(C)CC2C (stereo unspecified)	42.3	-	-	-	47.9	39.7	40.9
O=C(N/N=C/c1ccc2c(c1)OCO2)C(=O)Nc1cccc(Cl)c1	-	-	-	-	-	.	.
Cc1ccc(-c2nnc(N3CCN(S(C)(=O)=O)CC3)c3ccccc23)cc1	-	-	-	-	-	.	.
CCOc1ccc2c(c1)c1nnc(SCC3CCCO3)nc1n2C (stereo unspecified)	44	-	.	-	46	30	47
CC1(C)CC(=O)N(c2cccc(Cl)c2)C(=O)C1	-	-	-	-	-	.	.
Cn1c(N)c(C(=O)CSc2nnc(C3CC3)n2Cc2ccccc2)c(=O)[nH]c1=O	-	-	-	-	-	.	.
OC(CNCCN1CCNCC1)Cc1ccccc1 (stereo unspecified)	.	-	.	.	.	.	.
SMILES	TIM10 inh	Beta2AR agonist	PfHsp90 set2	tim23-1 inh	tim10-1 inh	tim10-1 confirm	TIM10 conf
COc1cccc2[nH]c3c(N4CCN(Cc5ccc6c(c5)OCO6)CC4)ncnc3c12	-	.	.	-	-	.	.
Cc1ccc2nc(N3CCN(Cc4nnnn4Cc4ccccc4)CC3)c(C#N)cc2c1	51	-	-	-	58	54	-
O=C1/C(=C/c2cccs2)SC(=S)N1c1cccc(O)c1	61	-	-	-	41	57	61
Cc1nc(SCC(=O)NC2(C#N)CCCC2)n(CC(C)C)c1C	-	-	.	-	-	.	.
CCCn1c(/C=N/Nc2nc3ccccc3[nH]2)nc2ccccc21	.	-	-	.	.	.	.
CN(C)CCCN(C(=O)C1COc2ccccc2O1)c1nc2cc3c(cc2s1)OCO3 (stereo unspecified)	55.0	-	-	-	55.9	48.6	44.0
O=C(NC(=S)Nc1ccccc1N1CCCC1)c1cccc(F)c1	52	-	-	-	52	-	48
CC12CCC(C(=O)Nc3nc4ccc(Br)cc4s3)(OC1=O)C2(C)C (stereo unspecified)	47.8	-	-	-	50.5	42.2	31.8
COc1ccc2c(c1)C(c1ccccc1)=NNC(c1ccco1)=N2	-	-	-	-	-	.	.
Cc1cc(Oc2nc3c(C)cccn3c(=O)c2/C=C(\C#N)S(=O)(=O)c2ccccc2)ccc1Cl	-	-	-	-	-	.	.
COc1cccc(Nc2nnc(SCC3CCCCO3)s2)c1 (stereo unspecified)	-	-	-	-	-	.	.
COc1ccc(OC)c(/C=C/C(=O)OCC(=O)N2CCN(S(=O)(=O)c3ccc(C)cc3C)CC2)c1	-	-	-	-	-	.	.
Cc1ccc(SCCC(=O)N/N=C/c2ccccc2O)cc1	48.2	-	-	-	42.5	-	44.5
Cc1ccc(N2C(=O)CC(Sc3nc4ccccc4o3)C2=O)cc1Cl (stereo unspecified)	50	-	.	-	59	43	34
N/C(Cc1ccc(Cl)cc1Cl)=N\OC(=O)Cc1ccc(Cl)cc1	85	-	-	-	62	55	-
S=c1[nH]nc(-c2ccc(Br)cc2)n1Cc1ccccc1	46.4	-	-	-	42.4	-	45.0
Cc1ccc2cc(/C=C(\C#N)C(N)=O)c(N3CCCCC3)nc2c1	46.1	-	-	-	41.6	-	33.7
CC(C)(C)OC(=O)C[C@H]1C/C=C\C[C@@H](CC(=O)N(CCO)Cc2ccccc2)C(=O)N[C@H](Cc2c[nH]c3ccccc23)COC1=O	-	-	-	-	-	.	.
CCCCc1ccc(NC(=S)NCc2cccs2)cc1	40.4	-	.	-	46.2	42.6	34.6
CCC(=NCc1ccco1)c1c(C(F)(F)F)[nH]n(-c2nc3ccccc3s2)c1=O	44.2	-	-	-	64.6	62.5	41.0
COc1ccc(CNC(=O)CN2CCC(NC(=O)c3ccccc3C)CC2)cc1	-	-	-	-	-	.	.
C[C@@H]1CC=C[C@H]2[C@H]1C(=O)N(Cc1ccccc1)[C@H]2c1ccc2ccccc2c1	48	-	-	-	46	47	47
CC(=O)Nc1ccc2nc(-c3ccco3)[nH]c2c1	-	-	-	-	-	.	.
O=C(/C=C/c1ccc2ccccc2n1)c1cc(Cl)ccc1O	53.5	-	-	-	54.2	37.5	36.0
C/C(=C\c1ccccc1F)C(=O)c1c(C)cc(C)[nH]c1=O	-	-	-	-	-	.	.
CCN(CC)Cc1cc2[nH]c3c4ccc(Cl)cc4ncc3c2cc1OC	68.0	-	-	-	57.1	50.0	35.0
O=C1c2ccccc2C(=O)c2c(/C=C/N3CCCCC3)ccnc21	.	-	-	.	.	.	.
CC(C)n1c(-c2ccc(C(C)(C)C)cc2)n[nH]c1=S	44	-	-	-	43	35	46
